From the supplement of paper PMC8728848
Only a selection was taken, and the strongest signals are over-represented in it overall.

Key:
Assay in all cases: glycan array binding signal (z-score within array); higher = stronger binding
Details in all cases: glycan notation: IUPAC condensed, linker removed
Fuc(a1-2)Gal(b1-4)Glc = molecular target: Fuc(a1-2)Gal(b1-4)Glc
In short: (§1)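 From the Consortium for Functional Glycomics database, 3228 arrays were curated, keeping only those whose protein sequence was available. Binding is given as a within-array Z-score averaged across arrays sharing a protein sequence and across linkers. Negative Z-scores can be read as non-binding.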

[1] = molecular target: Fuc(a1-2)Gal(b1-4)GlcNAc(b1-2)[Fuc(a1-2)Gal(b1-4)GlcNAc(b1-4)]Man(a1-3)[Fuc(a1-2)Gal(b1-4)GlcNAc(b1-2)Man(a1-6)]Man(b1-4)GlcNAc(b1-4)GlcNAc
In short: as §1

[2] = molecular target: Fuc(a1-2)Gal(b1-4)GlcNAc(b1-6)GalNAc
In short: as §1

[3] = molecular target: Fuc(a1-2)Gal(b1-4)[Fuc(a1-3)]GlcNAc(b1-2)[Fuc(a1-2)Gal(b1-4)[Fuc(a1-3)]GlcNAc(b1-4)]Man(a1-3)[Fuc(a1-2)Gal(b1-4)[Fuc(a1-3)]GlcNAc(b1-2)Man(a1-6)]Man(b1-4)GlcNAc(b1-4)GlcNAc
In short: as §1

[4] = molecular target: Fuc(a1-2)[Gal(a1-3)]Gal(b1-4)GlcNAc
In short: as §1

[5] = molecular target: Fuc(a1-2)[Gal(a1-3)]Gal(b1-4)GlcNAc(b1-2)Man
In short: as §1

[6] = molecular target: Fuc(a1-2)[GalNAc(a1-3)]Gal(b1-3)GlcNAc
In short: as §1

[7] = molecular target: Fuc(a1-2)[GalNAc(a1-3)]Gal(b1-4)GlcNAc(b1-2)Man(a1-3)[Fuc(a1-2)[GalNAc(a1-3)]Gal(b1-4)GlcNAc(b1-2)Man(a1-6)]Man(b1-4)GlcNAc(b1-4)[Fuc(a1-6)]GlcNAc
In short: as §1

[8] = molecular target: Gal(a1-3)Gal(b1-3)GlcNAc(b1-6)GalNAc
In short: as §1

[9] = molecular target: Gal(a1-3)Gal(b1-4)GlcNAc(b1-3)GalNAc
In short: as §1

[10] = molecular target: Gal(b1-3)GlcNAc(b1-2)[Gal(b1-3)GlcNAc(b1-6)]Man(a1-6)[Gal(b1-3)GlcNAc(b1-2)Man(a1-3)]Man(b1-4)GlcNAc(b1-4)GlcNAc
In short: as §1

[11] = molecular target: Gal(b1-3)[Fuc(a1-4)]GlcNAc(b1-6)GalNAc
In short: as §1

Gal(b1-4)Glc6S = molecular target: Gal(b1-4)Glc6S
In short: as §1

[12] = molecular target: Gal(b1-4)GlcNAc(b1-3)Gal(b1-3)GalNAc
In short: as §1

[13] = molecular target: Gal(b1-4)GlcNAc(b1-3)Gal(b1-4)GlcNAc(b1-2)Man(a1-3)[Gal(b1-4)GlcNAc(b1-3)Gal(b1-4)GlcNAc(b1-2)Man(a1-6)]Man(b1-4)GlcNAc(b1-4)[Fuc(a1-6)]GlcNAc
In short: as §1

[14] = molecular target: Gal(b1-4)GlcNAc(b1-3)Gal(b1-4)GlcNAc(b1-3)Gal(b1-4)GlcNAc(b1-3)Gal(b1-4)GlcNAc(b1-2)Man(a1-3)[Gal(b1-4)GlcNAc(b1-3)Gal(b1-4)GlcNAc(b1-3)Gal(b1-4)GlcNAc(b1-3)Gal(b1-4)GlcNAc(b1-2)Man(a1-6)]Man(b1-4)GlcNAc(b1-4)[Fuc(a1-6)]GlcNAc
In short: as §1

[15] = molecular target: Gal(b1-4)GlcNAc(b1-6)[Gal(b1-4)GlcNAc(b1-3)]GalNAc
In short: as §1

Gal3S(b1-4)Glc6S = molecular target: Gal3S(b1-4)Glc6S
In short: as §1

Gal3S(b1-4)GlcNAc = molecular target: Gal3S(b1-4)GlcNAc
In short: as §1

GalNAc(b1-4)Gal(b1-4)Glc = molecular target: GalNAc(b1-4)Gal(b1-4)Glc
In short: as §1

[16] = molecular target: GalNAc(b1-4)GlcNAc(b1-2)Man(a1-3)[GalNAc(b1-4)GlcNAc(b1-2)Man(a1-6)]Man(b1-4)GlcNAc(b1-4)GlcNAc
In short: as §1

[17] = molecular target: GlcNAc(a1-6)Gal(b1-4)GlcNAc
In short: as §1

[18] = molecular target: GlcNAc(b1-3)Gal(b1-4)GlcNAc(b1-3)Gal(b1-4)GlcNAc(b1-2)Man(a1-3)[GlcNAc(b1-3)Gal(b1-4)GlcNAc(b1-3)Gal(b1-4)GlcNAc(b1-2)Man(a1-6)]Man(b1-4)GlcNAc(b1-4)[Fuc(a1-6)]GlcNAc
In short: as §1

[19] = molecular target: GlcNAc(b1-3)Gal(b1-4)GlcNAc(b1-3)Gal(b1-4)GlcNAc(b1-3)Gal(b1-4)GlcNAc(b1-2)Man(a1-3)[GlcNAc(b1-3)Gal(b1-4)GlcNAc(b1-3)Gal(b1-4)GlcNAc(b1-3)Gal(b1-4)GlcNAc(b1-2)Man(a1-6)]Man(b1-4)GlcNAc(b1-4)[Fuc(a1-6)]GlcNAc
In short: as §1

[20] = molecular target: Man(a1-2)Man(a1-2)Man(a1-6)[Man(a1-3)]Man
In short: as §1

[21] = molecular target: Man(a1-3)[Man(a1-6)]Man(b1-4)GlcNAc(b1-4)[Fuc(a1-6)]GlcNAc
In short: as §1

[22] = molecular target: Neu5Ac(a2-3)Gal(b1-3)GlcNAc(b1-3)GalNAc
In short: as §1

[23] = molecular target: Neu5Ac(a2-3)Gal(b1-4)GlcNAc(b1-2)[Neu5Ac(a2-3)Gal(b1-4)GlcNAc(b1-6)]Man(a1-6)[Neu5Ac(a2-3)Gal(b1-4)GlcNAc(b1-2)Man(a1-3)][GlcNAc(b1-4)]Man(b1-4)GlcNAc(b1-4)GlcNAc
In short: as §1

[24] = molecular target: Neu5Ac(a2-3)Gal(b1-4)GlcNAc(b1-3)Gal
In short: as §1

[25] = molecular target: Neu5Ac(a2-3)Gal(b1-4)GlcNAc(b1-3)Gal(b1-4)GlcNAc(b1-3)GalNAc
In short: as §1

[26] = molecular target: Neu5Ac(a2-3)Gal(b1-4)GlcNAc(b1-3)Gal(b1-4)[Fuc(a1-3)]GlcNAc
In short: as §1

[27] = molecular target: Neu5Ac(a2-3)Gal(b1-4)GlcNAc(b1-6)[Neu5Ac(a2-3)Gal(b1-3)]GalNAc
In short: as §1

[28] = molecular target: Neu5Ac(a2-3)Gal(b1-4)[Fuc(a1-3)]GlcNAc(b1-3)Gal(b1-4)GlcNAc
In short: as §1

[29] = molecular target: Neu5Ac(a2-3)Gal(b1-4)[Fuc(a1-3)]GlcNAc(b1-3)GalNAc
In short: as §1

[30] = molecular target: Neu5Ac(a2-3)Gal(b1-4)[Fuc(a1-3)]GlcNAc(b1-6)[Neu5Ac(a2-3)Gal(b1-3)]GalNAc
In short: as §1

[31] = molecular target: Neu5Ac(a2-6)Gal(b1-4)GlcNAc(b1-2)Man(a1-3)[Man(a1-6)]Man(b1-4)GlcNAc(b1-4)GlcNAc
In short: as §1

[32] = molecular target: Neu5Ac(a2-6)Gal(b1-4)GlcNAc(b1-2)Man(a1-3)[Neu5Ac(a2-6)Gal(b1-4)GlcNAc(b1-2)Man(a1-6)]Man(b1-4)GlcNAc(b1-4)GlcNAc
In short: as §1

[33] = molecular target: Neu5Ac(a2-6)Gal(b1-4)GlcNAc(b1-2)Man(a1-3)[Neu5Ac(a2-6)Gal(b1-4)GlcNAc(b1-2)Man(a1-6)]Man(b1-4)GlcNAc(b1-4)[Fuc(a1-6)]GlcNAc
In short: as §1

[34] = molecular target: Neu5Ac(a2-6)Gal(b1-4)GlcNAc(b1-3)Gal(b1-3)GlcNAc
In short: as §1

[35] = molecular target: Neu5Ac(a2-6)Gal(b1-4)GlcNAc(b1-3)Gal(b1-4)GlcNAc(b1-3)Gal(b1-4)GlcNAc(b1-2)Man(a1-3)[Neu5Ac(a2-6)Gal(b1-4)GlcNAc(b1-3)Gal(b1-4)GlcNAc(b1-3)Gal(b1-4)GlcNAc(b1-2)Man(a1-6)]GalNAc
In short: as §1

[36] = molecular target: Neu5Ac(a2-6)Gal(b1-4)GlcNAc(b1-3)Gal(b1-4)GlcNAc(b1-3)GalNAc
In short: as §1

[37] = molecular target: Neu5Ac(a2-6)Gal(b1-4)GlcNAc(b1-3)[Neu5Ac(a2-6)Gal(b1-4)GlcNAc(b1-6)]GalNAc
In short: as §1

[38] = molecular target: Neu5Ac(a2-8)Neu5Ac(a2-8)Neu5Ac(a2-3)[GalNAc(b1-4)]Gal(b1-4)Glc
In short: as §1

[39] = molecular target: Neu5Gc(b2-6)Gal(b1-4)GlcNAc
In short: as §1

B1: ERGIC1-EDTA (Homo sapiens), Q969X5 (protein)
chain: MKFLVNVALVFMVVYISYIYAAAHMHHHHHHDYDIPTTENLYFQGSEVVNELYVDDPDKDSGGKIDVSLNISLPNLHCELVGLDIQDEMGRHEVGHIDNSMKIPLNNGAGCRFEGQFSINKVPGNFHVSTHSATAQPQNPDMTHVIHKLSFGDTLQVQNIHGAFNALGGADRLTSNPLASHDYILKIVPTVYEDKSGKQRYSYQYTVANKEYVAYSHTGRIIPAIWFRYDLSPITVKYTE
glycan array binding signal (z-score) (Fuc(a1-2)Gal(b1-4)Glc): -1.4
glycan array binding signal (z-score) [1]: 2.88
glycan array binding signal (z-score) [2]: 1.3
glycan array binding signal (z-score) [3]: 1.07
glycan array binding signal (z-score) [4]: -0.089
glycan array binding signal (z-score) [5]: 0.546
glycan array binding signal (z-score) [6]: 0.499
glycan array binding signal (z-score) [7]: 2.25
glycan array binding signal (z-score) [8]: 0.056
glycan array binding signal (z-score) [9]: -0.034
glycan array binding signal (z-score) [10]: 3.15
glycan array binding signal (z-score) [11]: -0.044
glycan array binding signal (z-score) (Gal(b1-4)Glc6S): -0.759
glycan array binding signal (z-score) [12]: -1.26
glycan array binding signal (z-score) [13]: 2.13
glycan array binding signal (z-score) [14]: 2.23
glycan array binding signal (z-score) [15]: -0.361
glycan array binding signal (z-score) (Gal3S(b1-4)Glc6S): 0.151
glycan array binding signal (z-score) (Gal3S(b1-4)GlcNAc): -0.117
glycan array binding signal (z-score) (GalNAc(b1-4)Gal(b1-4)Glc): -0.531
glycan array binding signal (z-score) [16]: 0.638
glycan array binding signal (z-score) [17]: -0.295
glycan array binding signal (z-score) [18]: 0.799
glycan array binding signal (z-score) [19]: 2.52
glycan array binding signal (z-score) [20]: -0.459
glycan array binding signal (z-score) [21]: 2.1
glycan array binding signal (z-score) [22]: 0.617
glycan array binding signal (z-score) [23]: -0.63
glycan array binding signal (z-score) [24]: -0.734
glycan array binding signal (z-score) [25]: -0.406
glycan array binding signal (z-score) [26]: -0.82
glycan array binding signal (z-score) [27]: -0.285
glycan array binding signal (z-score) [28]: 2.27
glycan array binding signal (z-score) [29]: 3
glycan array binding signal (z-score) [30]: 1.03
glycan array binding signal (z-score) [31]: 1.69
glycan array binding signal (z-score) [32]: -0.027
glycan array binding signal (z-score) [33]: 2.07
glycan array binding signal (z-score) [34]: 0.896
glycan array binding signal (z-score) [35]: 2.02
glycan array binding signal (z-score) [36]: 0.381
glycan array binding signal (z-score) [37]: -1.06
glycan array binding signal (z-score) [38]: 0.592
glycan array binding signal (z-score) [39]: -0.624
